Common to all, as to assay: DAPPL (digital affinity profiling via proximity ligation, sequencing); 10 mM Tris-HCl pH 7.5, 50 mM NaCl, 1 mM DTT, 4% glycerol, room temperature, 30 min; GST-TFs on glutathione beads, 16-mer random dsDNA library, 0.1% formaldehyde crosslink after washing; high values mean tight binding
For one assay, the target named is T1, FEV (Homo sapiens, UniProt Q99581 1-238).
T1 sequence: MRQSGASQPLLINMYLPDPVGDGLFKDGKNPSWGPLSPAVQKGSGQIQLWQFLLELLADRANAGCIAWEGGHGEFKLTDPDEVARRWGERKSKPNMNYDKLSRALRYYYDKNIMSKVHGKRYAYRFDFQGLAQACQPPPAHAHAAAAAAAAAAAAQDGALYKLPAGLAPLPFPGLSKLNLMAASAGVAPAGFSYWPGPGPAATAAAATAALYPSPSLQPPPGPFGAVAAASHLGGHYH
The note with it: protein: recombinant; tags: N-terminal GST; dsDNA, one strand shown. In outline:
(§1)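 After expression in yeast as GST fusions, human transcription factors were bound to glutathione beads, DNA-barcoded and mixed with a tag-only sample. The pools were incubated with 200 nmole of a 16-mer random double-stranded DNA library in Tris/NaCl/DTT/glycerol buffer (30 min, room temperature), washed and crosslinked with 0.1% formaldehyde. Proximity ligation with BsaI/T4 ligase ran for 1 h at 37 °C, before PCR amplification and sequencing on an Illumina NextSeq500. Binding signal is a hexamer's read frequency for a factor divided by its frequency for the tag-only sample.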

For another assay, the target named is ETV5 (Homo sapiens, UniProt P41161 1-510). The note with it: protein: recombinant; tags: N-terminal GST; dsDNA, one strand shown. The method, boiled down: as §1
Chain of ETV5 (P41161 whole entry): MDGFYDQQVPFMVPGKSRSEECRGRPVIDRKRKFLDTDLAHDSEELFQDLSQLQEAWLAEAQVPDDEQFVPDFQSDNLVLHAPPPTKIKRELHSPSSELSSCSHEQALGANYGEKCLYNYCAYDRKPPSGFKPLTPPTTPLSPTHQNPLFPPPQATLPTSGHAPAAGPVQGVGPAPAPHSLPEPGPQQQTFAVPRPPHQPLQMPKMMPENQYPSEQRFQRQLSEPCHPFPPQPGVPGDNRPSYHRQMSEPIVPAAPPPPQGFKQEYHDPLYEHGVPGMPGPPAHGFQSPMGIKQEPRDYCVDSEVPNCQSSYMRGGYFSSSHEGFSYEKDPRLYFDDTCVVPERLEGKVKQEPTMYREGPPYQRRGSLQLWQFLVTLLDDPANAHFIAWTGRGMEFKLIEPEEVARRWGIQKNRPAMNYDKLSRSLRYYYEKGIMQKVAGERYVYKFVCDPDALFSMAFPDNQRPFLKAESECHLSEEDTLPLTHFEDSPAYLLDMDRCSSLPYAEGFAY
The target in the next assay is HSF1 (Homo sapiens, UniProt Q00613 1-529). The note with it: protein: recombinant; tags: N-terminal GST; chain copies: 3; dsDNA, one strand shown. In outline:
as §1

For the next assay, the target named is T2, SPIC (Homo sapiens, UniProt Q8N5J4 1-248).
T2 sequence: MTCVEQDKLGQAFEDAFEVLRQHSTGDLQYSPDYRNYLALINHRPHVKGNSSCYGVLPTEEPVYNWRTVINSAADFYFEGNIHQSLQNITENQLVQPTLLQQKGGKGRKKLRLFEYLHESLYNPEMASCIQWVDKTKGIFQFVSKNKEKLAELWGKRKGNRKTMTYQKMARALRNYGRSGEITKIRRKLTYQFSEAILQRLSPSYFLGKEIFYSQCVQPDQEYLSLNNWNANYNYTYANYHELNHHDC
The following applies: protein: recombinant; tags: N-terminal GST; dsDNA, one strand shown. In outline: as §1

For another assay, the target named is ELF4 (Homo sapiens, UniProt Q99607 1-663). The note with it: protein: recombinant; tags: N-terminal GST; dsDNA, one strand shown. In outline:
as §1

In a further assay the target is T3, ELK4 (Homo sapiens, UniProt P28324-2 1-405).
T3 sequence: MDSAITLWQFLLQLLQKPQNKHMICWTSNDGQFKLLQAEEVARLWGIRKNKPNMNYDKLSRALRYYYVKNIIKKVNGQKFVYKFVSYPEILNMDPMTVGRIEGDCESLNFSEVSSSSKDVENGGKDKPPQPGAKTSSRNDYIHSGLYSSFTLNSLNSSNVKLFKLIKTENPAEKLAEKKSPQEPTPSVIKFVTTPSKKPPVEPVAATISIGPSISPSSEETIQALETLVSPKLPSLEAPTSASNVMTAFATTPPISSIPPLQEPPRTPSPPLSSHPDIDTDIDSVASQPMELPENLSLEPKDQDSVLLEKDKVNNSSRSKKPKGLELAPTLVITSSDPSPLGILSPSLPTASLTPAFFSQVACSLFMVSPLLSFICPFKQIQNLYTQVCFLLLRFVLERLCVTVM
The note with it: protein: recombinant; tags: N-terminal GST; dsDNA, one strand shown. The method, boiled down:
as §1

In a further assay the target is T4, ETV2 (Homo sapiens, UniProt O00321 1-342).
T4 sequence: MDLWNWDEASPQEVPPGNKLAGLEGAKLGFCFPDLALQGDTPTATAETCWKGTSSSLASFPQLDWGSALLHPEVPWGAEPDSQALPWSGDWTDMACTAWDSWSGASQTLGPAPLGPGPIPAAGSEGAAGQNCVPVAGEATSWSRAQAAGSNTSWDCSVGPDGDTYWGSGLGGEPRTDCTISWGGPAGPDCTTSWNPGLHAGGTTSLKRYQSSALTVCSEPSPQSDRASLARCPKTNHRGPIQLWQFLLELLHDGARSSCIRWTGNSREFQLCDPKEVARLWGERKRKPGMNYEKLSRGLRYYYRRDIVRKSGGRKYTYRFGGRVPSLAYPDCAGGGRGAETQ
The following applies: protein: recombinant; tags: N-terminal GST; dsDNA, one strand shown. In outline: as §1

Another assay has as its target T5, ELF3 (Homo sapiens, UniProt P78545 1-371).
T5 sequence: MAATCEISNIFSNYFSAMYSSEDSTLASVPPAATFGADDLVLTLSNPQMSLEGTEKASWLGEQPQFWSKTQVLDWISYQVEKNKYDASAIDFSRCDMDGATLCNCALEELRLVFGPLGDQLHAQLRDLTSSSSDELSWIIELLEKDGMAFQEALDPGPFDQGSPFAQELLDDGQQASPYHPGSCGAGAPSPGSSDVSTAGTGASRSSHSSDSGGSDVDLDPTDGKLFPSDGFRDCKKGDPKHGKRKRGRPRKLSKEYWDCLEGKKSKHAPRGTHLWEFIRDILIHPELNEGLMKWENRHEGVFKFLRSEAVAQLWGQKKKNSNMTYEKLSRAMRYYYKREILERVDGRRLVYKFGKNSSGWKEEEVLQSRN
The following applies: protein: recombinant; tags: N-terminal GST; dsDNA, one strand shown. The method, boiled down: as §1

For the next assay, the target named is CRX (Homo sapiens, UniProt O43186 1-299). The note with it: protein: recombinant; tags: N-terminal GST; dsDNA, one strand shown. The method, boiled down: as §1
Chain of CRX (O43186 whole entry): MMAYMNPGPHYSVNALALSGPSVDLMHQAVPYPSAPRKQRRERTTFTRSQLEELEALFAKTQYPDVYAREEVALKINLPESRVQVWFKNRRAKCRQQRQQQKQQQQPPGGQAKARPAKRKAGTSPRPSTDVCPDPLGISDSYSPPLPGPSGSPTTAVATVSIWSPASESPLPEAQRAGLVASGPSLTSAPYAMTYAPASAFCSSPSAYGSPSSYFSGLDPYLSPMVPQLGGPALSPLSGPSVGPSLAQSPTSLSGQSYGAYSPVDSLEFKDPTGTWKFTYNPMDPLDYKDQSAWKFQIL
The target of the next assay is ETV1 (Homo sapiens, UniProt P50549 1-477). The note with it: protein: recombinant; tags: N-terminal GST; dsDNA, one strand shown. The method, boiled down:
as §1

The target in another assay is T6, ERF (Homo sapiens, UniProt P50548 1-548).
T6 sequence: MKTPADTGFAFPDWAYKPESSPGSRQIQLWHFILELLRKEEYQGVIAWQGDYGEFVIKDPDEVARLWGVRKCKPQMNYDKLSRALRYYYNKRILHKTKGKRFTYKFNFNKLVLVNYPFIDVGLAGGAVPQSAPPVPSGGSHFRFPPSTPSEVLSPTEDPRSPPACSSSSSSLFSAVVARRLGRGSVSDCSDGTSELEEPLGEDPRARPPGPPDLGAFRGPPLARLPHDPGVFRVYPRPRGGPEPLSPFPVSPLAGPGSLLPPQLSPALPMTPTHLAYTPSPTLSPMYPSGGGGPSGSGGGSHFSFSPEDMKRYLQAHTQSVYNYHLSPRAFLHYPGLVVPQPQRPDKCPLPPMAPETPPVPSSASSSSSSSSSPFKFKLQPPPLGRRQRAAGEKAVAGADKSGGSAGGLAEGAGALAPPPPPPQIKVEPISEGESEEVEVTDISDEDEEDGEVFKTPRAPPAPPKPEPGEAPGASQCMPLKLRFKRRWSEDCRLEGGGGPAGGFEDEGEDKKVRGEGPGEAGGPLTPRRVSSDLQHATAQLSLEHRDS
The following applies: protein: recombinant; tags: N-terminal GST; dsDNA, one strand shown. In outline:
as §1

The next assay concerns the target T7, ETV3L (Homo sapiens, UniProt Q6ZN32 1-361).
T7 sequence: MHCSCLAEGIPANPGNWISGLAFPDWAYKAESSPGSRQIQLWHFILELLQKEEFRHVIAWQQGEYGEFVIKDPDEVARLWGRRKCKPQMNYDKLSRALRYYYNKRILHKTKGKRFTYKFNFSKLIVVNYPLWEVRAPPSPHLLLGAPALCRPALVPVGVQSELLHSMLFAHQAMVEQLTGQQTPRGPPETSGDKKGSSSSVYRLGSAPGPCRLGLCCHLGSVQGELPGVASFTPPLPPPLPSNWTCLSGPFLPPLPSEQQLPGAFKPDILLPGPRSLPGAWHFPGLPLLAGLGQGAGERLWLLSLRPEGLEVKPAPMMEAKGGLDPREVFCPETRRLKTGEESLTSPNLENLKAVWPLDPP
The following applies: protein: recombinant; tags: N-terminal GST; dsDNA, one strand shown. The method, boiled down:
as §1

The target in a further assay is T8, ETS2 (Homo sapiens, UniProt P15036 1-469).
T8 sequence: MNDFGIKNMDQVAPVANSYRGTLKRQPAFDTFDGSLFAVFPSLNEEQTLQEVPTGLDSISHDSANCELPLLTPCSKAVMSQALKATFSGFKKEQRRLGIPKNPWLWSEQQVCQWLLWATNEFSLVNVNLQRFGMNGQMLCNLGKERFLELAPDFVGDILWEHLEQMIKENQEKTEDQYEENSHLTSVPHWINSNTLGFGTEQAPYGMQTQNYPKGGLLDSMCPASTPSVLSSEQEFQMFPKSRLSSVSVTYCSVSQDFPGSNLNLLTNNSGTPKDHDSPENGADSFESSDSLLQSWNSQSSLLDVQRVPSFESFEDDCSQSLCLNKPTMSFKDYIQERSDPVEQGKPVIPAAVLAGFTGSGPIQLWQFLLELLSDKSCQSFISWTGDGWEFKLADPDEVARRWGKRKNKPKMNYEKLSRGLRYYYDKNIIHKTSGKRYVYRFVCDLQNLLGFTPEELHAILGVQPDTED
The following applies: protein: recombinant; tags: N-terminal GST; dsDNA, one strand shown. In outline:
as §1

A further assay has as its target T9, SPDEF (Homo sapiens, UniProt O95238 1-335).
T9 sequence: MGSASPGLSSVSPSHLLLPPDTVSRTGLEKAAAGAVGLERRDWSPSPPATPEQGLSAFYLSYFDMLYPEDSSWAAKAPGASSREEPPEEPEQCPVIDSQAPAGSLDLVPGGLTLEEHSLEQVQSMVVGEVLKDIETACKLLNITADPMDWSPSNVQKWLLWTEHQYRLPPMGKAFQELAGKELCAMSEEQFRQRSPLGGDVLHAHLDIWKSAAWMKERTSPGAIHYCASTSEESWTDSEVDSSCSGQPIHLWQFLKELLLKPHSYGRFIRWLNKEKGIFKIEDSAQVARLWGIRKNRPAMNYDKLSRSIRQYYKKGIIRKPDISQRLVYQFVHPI
The following applies: protein: recombinant; tags: N-terminal GST; dsDNA, one strand shown. In outline:
as §1

Another assay has as its target T10, ETV7 (Homo sapiens, UniProt Q9Y603 1-341).
T10 sequence: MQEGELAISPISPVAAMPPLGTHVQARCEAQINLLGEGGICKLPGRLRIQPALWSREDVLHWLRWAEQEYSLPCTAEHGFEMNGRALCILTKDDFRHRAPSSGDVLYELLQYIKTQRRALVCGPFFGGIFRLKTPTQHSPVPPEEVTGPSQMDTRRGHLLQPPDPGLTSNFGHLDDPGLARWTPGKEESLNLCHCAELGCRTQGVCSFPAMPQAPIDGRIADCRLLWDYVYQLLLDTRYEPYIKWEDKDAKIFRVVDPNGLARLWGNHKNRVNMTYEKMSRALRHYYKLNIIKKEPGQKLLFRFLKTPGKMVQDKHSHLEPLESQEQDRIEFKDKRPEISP
The following applies: protein: recombinant; tags: N-terminal GST; dsDNA, one strand shown. In outline: as §1

In the next assay the target is T11, ELF5 (Homo sapiens, UniProt Q9UKW6-2 1-255).
T11 sequence: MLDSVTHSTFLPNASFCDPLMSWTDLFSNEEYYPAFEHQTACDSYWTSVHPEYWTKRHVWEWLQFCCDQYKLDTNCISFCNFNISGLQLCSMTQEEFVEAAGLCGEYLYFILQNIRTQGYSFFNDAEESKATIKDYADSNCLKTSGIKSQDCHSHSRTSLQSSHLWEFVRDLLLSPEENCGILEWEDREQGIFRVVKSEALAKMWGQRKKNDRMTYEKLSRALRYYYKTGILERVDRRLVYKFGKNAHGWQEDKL
The following applies: protein: recombinant; tags: N-terminal GST; dsDNA, one strand shown. In outline: as §1

The target of another assay is T12, ETV3 (Homo sapiens, UniProt P41162-2 1-143).
T12 sequence: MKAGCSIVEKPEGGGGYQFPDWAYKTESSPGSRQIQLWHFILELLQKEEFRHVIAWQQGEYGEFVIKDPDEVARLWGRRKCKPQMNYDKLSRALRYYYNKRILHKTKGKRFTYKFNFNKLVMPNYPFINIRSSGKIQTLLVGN
The note with it: protein: recombinant; tags: N-terminal GST; dsDNA, one strand shown. In outline: as §1

The target in another assay is ETV6 (Homo sapiens, UniProt P41212 1-452). The note with it: protein: recombinant; tags: N-terminal GST; dsDNA, one strand shown. The method, boiled down:
as §1

Chain of ETV1 (P50549 whole entry): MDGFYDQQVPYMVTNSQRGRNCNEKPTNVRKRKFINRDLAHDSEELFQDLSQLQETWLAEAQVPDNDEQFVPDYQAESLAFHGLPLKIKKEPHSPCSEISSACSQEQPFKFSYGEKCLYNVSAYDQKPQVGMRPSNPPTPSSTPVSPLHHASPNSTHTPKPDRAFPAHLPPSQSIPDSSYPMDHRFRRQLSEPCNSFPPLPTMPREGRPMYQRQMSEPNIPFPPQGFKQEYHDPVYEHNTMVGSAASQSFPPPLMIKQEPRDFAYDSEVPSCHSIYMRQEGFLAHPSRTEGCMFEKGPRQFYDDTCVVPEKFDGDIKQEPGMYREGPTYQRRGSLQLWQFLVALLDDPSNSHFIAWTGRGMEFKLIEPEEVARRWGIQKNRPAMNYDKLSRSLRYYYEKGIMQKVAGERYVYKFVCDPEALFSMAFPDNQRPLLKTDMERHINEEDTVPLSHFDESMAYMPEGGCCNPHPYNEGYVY
Chain of ETV6 (P41212 whole entry): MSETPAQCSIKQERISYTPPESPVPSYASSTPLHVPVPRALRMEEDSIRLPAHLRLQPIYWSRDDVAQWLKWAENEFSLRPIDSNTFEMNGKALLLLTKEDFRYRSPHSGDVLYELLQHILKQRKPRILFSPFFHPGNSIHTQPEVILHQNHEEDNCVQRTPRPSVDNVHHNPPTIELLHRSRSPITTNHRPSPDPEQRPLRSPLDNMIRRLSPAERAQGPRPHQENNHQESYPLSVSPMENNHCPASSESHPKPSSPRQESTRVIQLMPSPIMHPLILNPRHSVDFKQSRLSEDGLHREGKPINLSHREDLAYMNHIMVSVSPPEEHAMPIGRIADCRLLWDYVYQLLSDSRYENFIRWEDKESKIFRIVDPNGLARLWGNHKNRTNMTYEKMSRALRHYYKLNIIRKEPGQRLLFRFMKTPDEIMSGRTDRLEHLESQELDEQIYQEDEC
Chain of ELF4 (Q99607 whole entry): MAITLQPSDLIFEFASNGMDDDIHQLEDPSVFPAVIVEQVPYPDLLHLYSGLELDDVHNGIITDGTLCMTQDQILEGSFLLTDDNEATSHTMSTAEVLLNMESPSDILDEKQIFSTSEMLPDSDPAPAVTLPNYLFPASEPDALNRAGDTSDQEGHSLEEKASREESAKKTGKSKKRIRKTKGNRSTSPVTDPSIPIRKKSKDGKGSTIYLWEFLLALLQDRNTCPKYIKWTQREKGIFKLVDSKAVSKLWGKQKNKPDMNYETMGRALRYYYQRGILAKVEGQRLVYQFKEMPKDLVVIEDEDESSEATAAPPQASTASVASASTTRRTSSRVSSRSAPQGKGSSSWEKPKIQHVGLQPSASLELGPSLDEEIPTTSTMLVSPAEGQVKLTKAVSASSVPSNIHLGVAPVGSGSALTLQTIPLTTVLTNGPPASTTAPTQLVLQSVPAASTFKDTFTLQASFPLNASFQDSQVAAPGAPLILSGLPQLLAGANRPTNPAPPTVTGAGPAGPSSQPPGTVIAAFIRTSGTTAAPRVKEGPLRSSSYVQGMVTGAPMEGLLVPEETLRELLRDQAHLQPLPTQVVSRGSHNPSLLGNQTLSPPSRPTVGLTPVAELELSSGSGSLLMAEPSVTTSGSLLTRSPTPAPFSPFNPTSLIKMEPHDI
Chain of HSF1 (Q00613 whole entry): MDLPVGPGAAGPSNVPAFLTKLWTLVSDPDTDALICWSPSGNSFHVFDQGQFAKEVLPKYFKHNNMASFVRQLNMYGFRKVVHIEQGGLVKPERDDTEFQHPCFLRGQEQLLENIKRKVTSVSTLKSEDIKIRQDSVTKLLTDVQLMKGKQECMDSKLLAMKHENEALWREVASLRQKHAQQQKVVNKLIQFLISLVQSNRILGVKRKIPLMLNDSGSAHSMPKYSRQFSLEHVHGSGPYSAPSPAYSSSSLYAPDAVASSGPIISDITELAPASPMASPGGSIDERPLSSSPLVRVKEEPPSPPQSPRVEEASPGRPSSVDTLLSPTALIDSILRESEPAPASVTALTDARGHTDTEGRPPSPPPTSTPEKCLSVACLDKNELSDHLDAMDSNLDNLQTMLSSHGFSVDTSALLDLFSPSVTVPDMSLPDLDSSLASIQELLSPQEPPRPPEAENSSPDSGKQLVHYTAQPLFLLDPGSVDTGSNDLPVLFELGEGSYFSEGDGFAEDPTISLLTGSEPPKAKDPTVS

As to CTCTGA, the binding signal with FEV is 1.23 fold enrichment (6-mer frequency, TF over GST control); in the assay with ETV5 it was 1.15 fold enrichment (6-mer frequency, TF over GST control); with HSF1 it was 1.06 fold enrichment (6-mer frequency, TF over GST control); in the assay with SPIC it was 1.24 fold enrichment (6-mer frequency, TF over GST control); in the assay with ELF4, 1.23 fold enrichment (6-mer frequency, TF over GST control); with ELK4, 1.15 fold enrichment (6-mer frequency, TF over GST control). For the same sequence, the binding signal with ETV2 is 1.12 fold enrichment (6-mer frequency, TF over GST control); in the assay with ELF3, 1.09 fold enrichment (6-mer frequency, TF over GST control); with CRX, 1.08 fold enrichment (6-mer frequency, TF over GST control); in the assay with ETV1 it was 1.3 fold enrichment (6-mer frequency, TF over GST control); in the assay with ERF, 1.22 fold enrichment (6-mer frequency, TF over GST control); in the assay with ETV3L, 1.07 fold enrichment (6-mer frequency, TF over GST control). The binding signal with ETS2 was 1.25 fold enrichment (6-mer frequency, TF over GST control); in the assay with SPDEF it was 1.11 fold enrichment (6-mer frequency, TF over GST control); with ETV7 it was 1.34 fold enrichment (6-mer frequency, TF over GST control); with ELF5, 1.11 fold enrichment (6-mer frequency, TF over GST control); with ETV3, 1.19 fold enrichment (6-mer frequency, TF over GST control); in the assay with ETV6, 1.16 fold enrichment (6-mer frequency, TF over GST control).
